Laboratory results taken from PubChem BioAssay (Tox21).
Records with an inconclusive call do not appear. A call without a number means that no potency is given here. A number with no mark means an inactive call. The source made the active and inactive calls. The call rests on the fitted dose curve; in most records, active means well fitted cell-killing curve with a large enough effect in the repeat runs; inconclusive means weak or mixed curves, or effect the other way; inactive means no such curve, though single readings can be large or run the other way. Where a SMILES comes first, the peptide text is derived from it.

Test: qHTS assay for small molecule activators of the heat shock response signaling pathway - cell viability counter screen (AID 743209); further: nearly all actives have a fitted effect of over 50% in size
Details: HSE-bla HeLa viability, CellTiter-Glo luminescence, 5 h; series mostly up to 62.6 µM
Excerpt: U.S. Tox21 Program National Center for Advancing Translational Sciences [NCATS] NIH Chemical Genomics Center [NCGC] U.S. Environmental Protection Agency [EPA] National Institutes of Environmental Health Sciences [NIEHS] National Toxicology Program [NTP] U.S. Food and Drug Administration [FDA] Tox21 Assay Overview: Various chemicals, environmental and physiological stress conditions may lead to the activation of heat shock response/ unfolded protein response (HSR/UPR). There are three heat shock transcription factors (HSFs) (HSF-1, -2, and -4) mediating transcriptional regulation of the human HSR. To identify the compounds that activate HSR signaling, HSE-bla HeLa cell line (Invitrogen, Carlsbad, CA, USA) containing a beta-lactamase reporter gene under the control of the heat shock response elements was used to screen Tox21 10K compound library. The cytotoxicity of the Tox21 compound library against the HSE-bla HeLa cell line was tested in parallel by measuring the cell viability using CellTiter-Glo assay (Promega, Madison, WI) in the same wells.
Tox21 Assay Protocol Summary: The CellSensor HSE-bla HeLa cells (Invitrogen, Carlsbad, CA, USA) were dispensed at 1500 cells/6uL/well into 1536-well black wall/clear bottom plates using a Multidrop combi (Thermo Fisher Scientific, Waltham, MA) dispenser. After the assay plates were incubated at 37 C and 5% CO2 overnight, 23 nL of compounds dissolved in DMSO, positive controls or DMSO only was transferred to the assay plate by a Pintool station (Kalypsys, San Diego, CA). The plates were incubated at 37 C for 5 h. After 1 uL of LiveBLAzerTM B/G FRET substrate was added using a Flying Reagent Dispenser (FRD, Beckman Coulter, Indianapolis, IN, USA), the plates were incubated at room temperature for 2.5 h, and fluorescence intensity was measured by an Envision plate reader (PerkinElmer, Shelton, CT). For cell viability readout that measures cytotoxicity, 3 ul/well of CellTiter-Glo reagent was added into the assay plates using a FRD. After 30 min incubation at room temperature, the luminescence intensity in the plates was measured using a ViewLux (PerkinElmer) plate reader.
With CC(=O)C(C)O (stereo not given) the Potency was “inactive”.
For c1ccc2cnccc2c1, the Potency was “inactive”.
In the case of C[C@H]1[C@@H](c2ccccc2)NC(=O)N1C, the Potency is reported as “inactive”.
With CC1(C)O[C@H]2CC(=O)OC[C@]23[C@H]2CC[C@@]4(C)[C@H](c5ccoc5)OC(=O)[C@H]5O[C@]54[C@]2(C)C(=O)C[C@@H]13 the Potency was “inactive”.
In the case of CCCSSCCC, the Potency is reported as “inactive”.
For CSc1cnccn1, the Potency was “inactive”.
In the case of CCCCCCCCCCCCCBr, the Potency is reported as “inactive”.
For CC(=O)C1C(=O)C=C(C)OC1=O (stereo not given), the Potency was “inactive”.
For CC(=O)OC(C)=O, the Potency was “inactive”.
For CN(C)CCN(C)CCO, the Potency was “inactive”.
In the case of O=C(CN1CCNCC1)NC1CCCCC1, the Potency is reported as “inactive”.
With O=C[O][Al]([O]C=O)[O]C=O the Potency was “inactive”.
For CCCCC1CCC(O)CC1 (stereo not given), the Potency was “inactive”.
In the case of NCCOCCN, the Potency is reported as “inactive”.
For OCC(O)CN1CCN(c2ccccc2)CC1 (stereo not given), the Potency was “inactive”.
With CCC(=O)CC the Potency was “inactive”.
In the case of CC(CO)(CO)CO, the Potency is reported as “inactive”.
For CC(=O)CC(=O)OC(C)(C)C, the Potency was “inactive”.
In the case of C=CCN1C[C@H](C(=O)N(CCCN(C)C)C(=O)NCC)C[C@@H]2c3cccc4[nH]cc(c34)C[C@H]21, the Potency is reported as “inactive”.
For CO[C@@]1(NC(=O)Cc2cccs2)C(=O)N2C(C(=O)O)=C(COC(N)=O)CS[C@@H]21, the Potency was “inactive”.
For C=CC/C=C/C, the Potency was “inactive”.
For CN1C[C@@H]2C[C@H]1CN2c1cc2c(cc1F)c(=O)c(C(=O)O)cn2C1CC1, the Potency was “inactive”.
For Cc1ccc(N)cc1S(=O)(=O)O, the Potency was “inactive”.
In the case of Cc1ccc(C(C)NC(=O)[C@@H](NC(=O)OC(C)C)C(C)C)cc1 (stereo not given in full), the Potency is reported as “inactive”.
In the case of CC/C(C)=N\O[Si](C)(O/N=C(\C)CC)O/N=C(\C)CC, the Potency is reported as “inactive”.
For Cc1ccccc1C(N)=O, the Potency was “inactive”.
For COc1cc2c(cc1OC)C(=O)C(CC1CCN(Cc3ccccc3)CC1)C2 (stereo not given), the Potency was “inactive”.
With CC(C)C1OCCN1CCOC(=O)NCCCCCCNC(=O)OCCN1CCOC1C(C)C (stereo not given) the Potency was “inactive”.
With COc1ccc2c(c1)c1c3n2CCN(C)C3=NCC1 the Potency was “inactive”.
In the case of CCN(CC)CCN, the Potency is reported as “inactive”.
In the case of CCOc1ccccc1OCC1CNCCO1 (stereo not given), the Potency is reported as “inactive”.
In the case of CC(=O)O[C@H]1C[C@@H]2CC[C@@]1(C)C2(C)C, the Potency is reported as “inactive”.
In the case of C=CC(=O)OCC1CCCO1 (stereo not given), the Potency is reported as “inactive”.
For CC(=O)N[C@@H](CO)C(=O)N[C@@H](CC(=O)O)C(=O)N[C@@H](CCCCN)C(=O)N1CCC[C@H]1C(=O)O (Ac-SDKP-OH), the Potency was “inactive”.
With O=Cc1ccccc1Cl the Potency was “inactive”.
In the case of O=S(=O)(O)c1ccc2c(N=Nc3ccc(S(=O)(=O)O)c4ccccc34)c(O)c(S(=O)(=O)O)cc2c1, the activity change, negative = cytotoxicity is reported as 0.481% [at 5.95 µM].
In the case of CCCC(=O)OC/C=C(\C)CCC=C(C)C, the Potency is reported as “inactive”.
In the case of CC(C)NC(=O)c1ccc(C=O)cc1, the Potency is reported as “inactive”.
With Cc1ccc(C(=O)O)cc1[N+](=O)[O-] the Potency was “inactive”.
In the case of CC1CCc2c(N3CCC(O)CC3)c(F)cc3c(=O)c(C(=O)O)cn1c23 (stereo not given), the Potency is reported as “inactive”.
